Shown is part of a subset that was picked to be rich in hits.
Pf Dd2 inh – inhibitors of Plasmodium falciparum Dd2 growth; actives 4.3% (n = 120,000); Potency, µM (series often up to 28.9 µM), inactives show at the top dose activity, negative = inhibition, usual class: inhibitors; P. falciparum Dd2 growth, SYBR Green, 72 h; active means well fitted inhibition curve with a large enough effect;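 further: plate controls were DMSO vehicle for no effect and reference drug for full effect; nearly all actives have a fitted effect of over 65% in size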
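Readout: SYBR Green fluorescence, 485 nm excitation, 535 nm emission, after ~16 h lysis at 37C. Before that, Dd2-infected red cells (2.5% hematocrit) grew 72 h with compound, 29 uM top final concentration.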
* hit, by the source's call; i = inactive; [ ] = remark or other dose. Potency means the concentration at half of the fitted maximal effect.

SMILES | Pf Dd2 inh
Cc1ccccc1C(=O)N1CCC(c2nn(-c3ccc(F)cc3)c(=O)[nH]2)CC1 | i
COc1ccc(-c2nc(C3CC3)nc3c2CCN(Cc2ccc(NC(C)=O)cc2)CC3)cc1 | 8.9µM*
COc1cccc(CN2C(=O)OC3(CCN(C(=O)C(C)C)CC3)C2(C)c2cccnc2)c1 (stereo not drawn) | i
Cc1ccc(-c2cc(C(=O)NCc3cnn(C)c3C)c3cc(Br)ccc3n2)cc1 | 11µM*
O=C1NCc2ccccc2CC12CCCN2Cc1ccc(O)cc1O (stereo not drawn) | -8%
Cc1ccsc1CN1CCc2c(sc3ncnc(N(C)C)c23)C1 | 5µM*
Cc1oc2c(c1C(=O)N1CCN(c3ccccc3)CC1)CN(Cc1ccc(F)cc1)CC2 | 11µM*
COc1ccc(Br)c2c1-c1nc(NC(=O)c3ccccc3SC)sc1C2 | -5%
CCCN(C(=O)c1cc2ccc3cccnc3c2[nH]1)c1ccc(F)cc1 | -19%
Cc1ccc([S+](=O)([O-])N2CCCC(c3nn(-c4ccc(Cl)cc4)c(=O)[nH]3)C2)cc1 (stereo not drawn) | -21%
CC(C)N1C[C@H](O)C[C@H]1c1nnc2n1CCN(C(=O)CN1CCCC1=O)CC2 | 11%
COc1ccc(Cn2c(C3CCN(C(=O)c4ccccc4F)CC3)n[nH]c2=O)cc1 | 23%
O[C@]12CCNC[C@H]1CN(Cc1cccc(N3CCOCC3)c1)CC2 | -4%
Cc1cccc(Nc2nc(N)nc(CN3CC[C@@](O)(C4CCC4)[C@H](C)C3)n2)c1 | 8.9µM*
COc1ccc(CN2CC3(CCN(S(=O)(=O)Cc4ccccc4F)CC3)C2=O)cc1 | -1%
CC(C)C1CN(C(=O)OC(C)(C)C)C(C)CN1 (stereo not drawn) | 26%[44.1 µM]
COC(=O)c1ccc2nc(CO[C@H]3CN(Cc4cnn(C)c4)C[C@H]3F)[nH]c2c1 | -22%[44.1 µM]
CC1Oc2ccc(NC(=O)c3ccccc3F)cc2CN(Cc2ccccc2F)C1=O (stereo not drawn) | i
Cc1ccc(CN2C(=O)c3ccccc3Sc3ccc(C(=O)N4CCC5(CC4)OCCO5)cc32)cc1 | 8.9µM*
COc1ccccc1Nc1c2c(nc3ccc(NC(=O)c4ccccc4F)cc13)CCCC2 | 3.5µM*
CNc1nc2c(c(C(=O)N3CCCC3)n1)CN(S(=O)(=O)C1CC1)CC2 | 0%
NCCCC(=O)N1CCCC2(Cc3ccccc3CN2C(=O)c2ccccc2)C1 (stereo not drawn) | 7%
CN(Cc1ccc(-c2ccccc2)cc1)Cc1ccc(C(F)(F)F)cc1 | 0%
CC(=O)N1CC2(Cc3ccccc31)CN(C(=O)c1ccc(C(F)(F)F)cc1)C2 | -28%
CCN(CC)c1cc(CCC(=O)NCc2ccc(Cl)cc2)ccn1 | 5µM*
SMILES | Pf Dd2 inh
CCCNC(=O)C1COC2(CCN(C(=O)c3ccc(Cl)cc3)CC2)N1C(=O)c1cccc(OC)c1 (stereo not drawn) | i
CN1CCC([C@@H]2CN(S(=O)(=O)c3ccc4c(c3)CCC4)C[C@H]2C(N)=O)CC1 | 9%
O=C(c1nc(-c2ccc(Cl)nc2)c2cnccn12)N1CCCC1 | 9%
O=C([C@H]1C[C@H](Oc2cccnc2)CN1S(=O)(=O)c1ccccc1)N1CCOCC1 | -3%
O=C(c1cnccn1)N1CCC(N2CC3CC(C2)[C@H]2CCCC(=O)N2C3)CC1 (stereo partly drawn) | 8%
COc1cc(F)ccc1-c1ccc2c(n1)c(=O)ncn2CCC(F)(F)F | -19%[44.1 µM]
CNC(=O)N1C[C@@H](CN(C)C)[C@H](NS(=O)(=O)c2ccc(F)cc2F)C1 | 18%
CC(C)NC(=O)C1c2ccccc2C(=O)N(Cc2ccco2)C12CCCCC2 (stereo not drawn) | -15%
CCn1ccc(C(=O)NCCc2noc(-c3cccnc3)n2)n1 | 40%
Cc1ccc2nc(C3CCCN(Cc4cccc(-c5cccnc5)c4)C3)[nH]c(=O)c2c1 (stereo not drawn) | 6.3µM*
CC(=O)N1CC2(CCN(Cc3ccccn3)C2)Cc2ccccc21 (stereo not drawn) | -1%
CN(Cc1cccc(C(F)(F)F)c1)C(=O)C(C)(C)C | -1%[44.1 µM]
CC(C)C(=O)N1CCC(N2CC(OCC3CC3)C23CCCCC3)CC1 (stereo not drawn) | 3.2µM*
COc1ccccc1C(=O)NC[C@H]1Cn2c(-c3ccc(Cl)cc3)cnc2CO1 | 11µM*
COc1ccc(NC(=O)Nc2cccn3nc(C(C)C)nc23)cc1 | -23%
N#CCn1nc2n(c1=O)CCN(C(=O)c1cccc3[nH]ccc13)CC2 | 9%
Cc1ncccc1C(=O)N1CCC2(CC1)CC(N(Cc1ccccc1)C1CC1)CCO2 (stereo not drawn) | 9%
Cc1ccccc1CN1CCN2C(=O)N(Cc3cccnc3)C[C@H]2C1 | 14%[44.1 µM]
O=C(Nc1ccccc1)N(Cc1ccc2c(c1)OCO2)C1CCN(Cc2ccccc2)CC1 | -28%
COc1ccccc1C(=O)Nc1cc2c(cc1N1CCCC1)n(C)c(=O)c(=O)n2C | -2%
C=CCNC(=O)N1CCC(O)(c2csc(CN3CCN(C)CC3)n2)CC1 | -9%[44.1 µM]
CCn1nccc1C(=O)N1CCCCCCNC(=O)CC1 | i
CCCCNc1sc(S(=O)(=O)CC)nc1S(=O)(=O)c1ccc(C)cc1 | 11µM*

Assay outcomes from PubChem.
